# Bioassay records as filed in PubChem.
# Compounds with a hit are over-represented: about 14% of the library has one in this group of screens.
# Pf growth 48h = P. falciparum growth inhibition at 48 hours (one generation); P. falciparum luciferase growth in erythrocytes, 48 h; Potency, µM (doses to about 28.7 µM), actives largely listed as inhibitors; 310,000 tested, 5.9% active
#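 Read-out is firefly luciferase luminescence from an integrated reporter in P. falciparum, so falling signal marks reduced parasite growth. Infected erythrocytes were at 2% hematocrit and 0.1% parasitemia (final) in Albumax-supplemented RPMI 1640.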
# Marburg entry inh = Marburg virus entry inhibition. 300,000 tested, 1.8% active. AID 540276. Marburg virus pseudotyped entry inhibition, cell reporter. Potency, µM (doses to about 37.8 µM), most hits filed as inhibitors; calls by dose curve; tested in HEK293 cells
# Lassa entry inh = inhibitors of Lassa virus binding or cell entry; 300,000 tested, 1.2% active; Potency, µM (doses to about 37.9 µM), most hits filed as inhibitors; Lassa virus pseudotype entry inhibition, cell reporter; calls by dose curve; tested in HEK293 cells; also: nearly all actives have a fitted effect of over 50% in size
# Pf growth 96h = inhibits malaria parasite growth, 96 h; P. falciparum luciferase reporter growth, 96 h; Potency, µM (top dose mostly 28.7 µM), usual class: inhibitors; 320,000 tested, 6.9% active; AID 504834
#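 P. falciparum expressing integrated firefly luciferase, in erythrocytes at 2% hematocrit, 0.05% parasitemia, incubated with compounds 96 h at 37 C, 5% CO2. Growth inhibition read as loss of luminescence; two-generation exposure targets delayed-death apicoplast inhibitors.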
# HCV inh = HCV inhibition | Huh7.5.1 HCVcc-Cre infection, luciferase reporter, 44 h | Potency, µM (titrated, usually from 41.8 µM), actives largely listed as inhibitors | 340,000 tested, 3.4% active | AID 651820
#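 HCVcc-Cre virus at an moi near 0.5 was added right after compound to cells cultured 4 h from seeding (1,000 cells/well). Luciferase activity was determined 44 h later, 15 min after substrate addition at RT.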
# HCMV inh = inhibitors of human cytomegalovirus; HFF cells, HCMV-luciferase reporter, 72 h; hits give low values; activity change, negative = inhibition, % at 57.5 µM; 410,000 tested, 4.5% active; AID 1259415; in the data active = activity change below about -60%; inconclusive = no clear call, values can overlap the other calls; inactive = above about -39%
#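 Human foreskin fibroblasts infected with luciferase-reporter HCMV at MOI 1 PFU/cell, compounds at two doses. Luciferase measured 72 h post infection; normalized to buffer-only basal and Salinomycin (10uM) controls.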
# A number is an active result; i = inactive; ? = inconclusive; nt = not tested or not shown; [ ] = remark or other dose. Unless noted, calls follow the shape of the dose curve; as a rule, active = well fitted inhibition curve with a large enough effect; inconclusive = small, poorly fitted or top-dose-only effect, or another doubt; inactive = no such curve, though single readings can be large or run the other way.
SMILES,Pf growth 48h,Marburg entry inh,Lassa entry inh,Pf growth 96h,HCV inh,HCMV inh
Cc1oc2c(C)c3oc(=O)c(CCC(=O)NCCCn4ccnc4)c(C)c3cc2c1C,13.1µM,nt,nt,?,10µM,i
Cc1cc(NS(=O)(=O)c2ccc(NC(=O)c3cc(-c4ccccc4Cl)nc4ccccc34)cc2)no1,i,i,i,?,i,i
Cc1cc(C)n(C(=O)c2ccc(NC(=O)C3COc4ccccc4O3)cc2)n1 (stereo not drawn),i,i,i,8.3µM,i,i
Fc1ccc(Sc2nc(-c3ccccc3)nnc2C(F)(F)F)cc1,8.28µM,?,i,13.1µM,i,i
COc1ccc(-c2csc(Nc3ccc(S(N)(=O)=O)cc3)n2)cc1,i,i,?,nt,5µM,i
O=S(=O)(c1cccs1)N1CCCCC1,nt,nt,nt,nt,nt,i
CCCc1cc(=O)oc2cc(C)cc(OC(C)C(=O)NCc3ccccn3)c12 (stereo not drawn),2.62µM,nt,nt,2.33µM,?,i
Cc1ccc(/C=C/c2onc(C)c2S(=O)(=O)N2CCC(C(=O)N3CCN(c4cccc(C)c4)C(C)C3)CC2)cc1 (stereo not drawn),nt,nt,i,nt,nt,i
Cc1cc(C)n(C(C)CC(=O)Nc2cccc(C#N)c2)n1 (stereo not drawn),nt,nt,?,nt,nt,i
CCOC(=O)C1CCCN(c2c(NCCc3ccc(C)cc3)c(=O)c2=O)C1 (stereo not drawn),?,i,i,i,i,i
S=C(NCc1ccccc1)N1CCN(c2cccc(Cl)c2)CC1,i,i,nt,i,i,i
COC(=O)c1c(NC(=O)c2ccccc2)sc(C(=O)c2ccccc2)c1C,?,i,i,9.28µM,?,i
CC(C)Cn1c(N)c(C(=O)CSc2nc3ncc(Cl)cc3[nH]2)c(=O)n(C)c1=O,?,?,?,10.4µM,?,i
Cc1ccc(-n2c(C)cc(C(=O)COC(=O)C3=NNC(=O)CC3)c2C)cc1,?,i,i,nt,i,i
c1ccc(-c2cc(-c3nc(-c4ccccn4)no3)c3ccccc3n2)cc1,nt,i,?,nt,i,i
COc1ccc(C(CNC(=O)COc2cc(C)c(Cl)c(C)c2)N2CCCCC2)cc1 (stereo not drawn),?,?,i,i,?,i
CC(C)OC(=O)C1C(=O)CC(C)(O)C(C(=O)OC(C)C)C1c1ccc(F)cc1 (stereo not drawn),nt,i,i,?,i,?
COc1cc2ccccc2cc1C(=O)Nc1ccc(Cc2ccncc2)cc1,nt,?,?,4.15µM,10µM,i
CCOc1ccc(CNC(=O)COc2cc(=O)n(C)c3ccccc23)cc1,nt,?,i,nt,nt,i
CCCc1cc(=O)[nH]c(SCC(=O)Nc2cccc(S(=O)(=O)N3CCCCC3)c2)n1,i,nt,nt,?,i,i
CCCCn1c(=O)c(C=Nc2ccc(Cl)cc2)c(O)n(Cc2ccco2)c1=O,8.28µM,i,i,9.28µM,i,i
CCCOc1ccc(N2C(=O)CC(N(CCOC34CC5CC(CC(C5)C3)C4)C(C)=O)C2=O)cc1 (stereo not drawn),i,i,?,5.22µM,i,i
COc1cccc(NC(=O)N2CCN3CCCCC3C2)c1 (stereo not drawn),nt,nt,?,nt,nt,i
COc1cccc(-c2n[nH]nc2C2=CC(=O)C[C@H](c3ccc(F)cc3)C2)c1,nt,nt,nt,nt,nt,i
O=C(Cc1csc2ccccc12)NCc1ccc(F)cc1,nt,i,i,nt,nt,i
SMILES,Pf growth 48h,Marburg entry inh,Lassa entry inh,Pf growth 96h,HCV inh,HCMV inh
CC(C)(C)CNC(=O)C1(C)CCN1C(=O)c1ccccc1CCc1ccccc1 (stereo not drawn),nt,nt,nt,nt,nt,i
O=C(CSc1nc(=O)n2cc(Cl)ccc2n1)Nc1cccc2ccccc12,?,?,i,i,?,i
CCCOC(=O)c1ccc(Oc2coc3c(CN(CC)CC)c(O)ccc3c2=O)cc1,?,i,i,12µM,?,?
CC(=O)N1CCOc2ccc(S(=O)(=O)NCCc3cccc(C)c3)cc21,i,nt,nt,10.4µM,i,i
Cc1ccc(-c2nnn(CC(=O)N(c3ccccc3F)C(C(=O)NCC3CCCO3)c3c[nH]c4ccccc34)n2)cc1 (stereo not drawn),12µM,?,?,12µM,?,i
Cc1cc(/C=C(\C#N)C(=O)N2CCOCC2)c(C)n1C1CCCC1,i,i,nt,i,i,-84
Cc1sc(NC(=O)CN(C)C2CCCCC2)nc1-c1ccc2c(c1)CCN2S(=O)(=O)c1ccccc1,nt,i,nt,2.9µM,nt,nt
CCCCC[C@H](O)/C=C\[C@@H]1[C@H](O)CC(=O)[C@@H]1CCCCCCC(=O)O,?,nt,nt,5.1µM,nt,nt
